Common to all, as to experiment: phage ELISA signal ratio (GST-PRM binding over GST background); higher = stronger binding of peptide-phage to the PRM
In general terms: In an ELISA, binding on a coated surface is turned into a signal by an enzyme label.

For assay [1], the target named is MAD2L1 2-205 HORMA (domain begin residue: 2, domain end residue: 205), Q13257. In short, it runs like this:
(§1)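 Human peptide recognition domains were expressed in 96-well plates as fusions to the C-terminus of glutathione S-transferase (GST) and selected against an M13 phage library displaying randomized hexadecapeptides, cysteine-free and glycine-flanked, on the gene-8 major coat protein. Five selection rounds were run, and approximately 48 individual clones from rounds 4 and 5 were tested by phage ELISA. Each value is the ELISA signal on the GST-domain fusion divided by the signal on GST alone. Positive clones were sequenced.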

In assay [2] the target is T1, MDM4 26-106 SWIB (domain begin residue: 26, domain end residue: 106), O15151.
T1 chain: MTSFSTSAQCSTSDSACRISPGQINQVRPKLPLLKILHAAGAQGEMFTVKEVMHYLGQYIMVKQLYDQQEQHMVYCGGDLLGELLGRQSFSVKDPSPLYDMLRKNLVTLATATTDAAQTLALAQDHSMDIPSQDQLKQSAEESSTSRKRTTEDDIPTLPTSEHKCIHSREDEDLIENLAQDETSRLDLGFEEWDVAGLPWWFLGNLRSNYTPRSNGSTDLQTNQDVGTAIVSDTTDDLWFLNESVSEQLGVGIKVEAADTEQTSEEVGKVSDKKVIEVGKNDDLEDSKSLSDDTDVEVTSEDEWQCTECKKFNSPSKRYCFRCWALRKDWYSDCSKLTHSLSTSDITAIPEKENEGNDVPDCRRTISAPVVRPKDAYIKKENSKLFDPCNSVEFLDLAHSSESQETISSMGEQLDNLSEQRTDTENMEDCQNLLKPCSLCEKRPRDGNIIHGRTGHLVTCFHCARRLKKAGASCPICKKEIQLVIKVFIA
In short, it runs like this: as §1

Assay [3] deals with MSH6 89-203 PWWP (domain begin residue: 89, domain end residue: 203), P52701. In short, it runs like this: as §1
Assay [4] addresses T2, SND1 650-910 TUDOR+SNase (domain begin residue: 650, domain end residue: 910), Q7KZF4.
T2 chain: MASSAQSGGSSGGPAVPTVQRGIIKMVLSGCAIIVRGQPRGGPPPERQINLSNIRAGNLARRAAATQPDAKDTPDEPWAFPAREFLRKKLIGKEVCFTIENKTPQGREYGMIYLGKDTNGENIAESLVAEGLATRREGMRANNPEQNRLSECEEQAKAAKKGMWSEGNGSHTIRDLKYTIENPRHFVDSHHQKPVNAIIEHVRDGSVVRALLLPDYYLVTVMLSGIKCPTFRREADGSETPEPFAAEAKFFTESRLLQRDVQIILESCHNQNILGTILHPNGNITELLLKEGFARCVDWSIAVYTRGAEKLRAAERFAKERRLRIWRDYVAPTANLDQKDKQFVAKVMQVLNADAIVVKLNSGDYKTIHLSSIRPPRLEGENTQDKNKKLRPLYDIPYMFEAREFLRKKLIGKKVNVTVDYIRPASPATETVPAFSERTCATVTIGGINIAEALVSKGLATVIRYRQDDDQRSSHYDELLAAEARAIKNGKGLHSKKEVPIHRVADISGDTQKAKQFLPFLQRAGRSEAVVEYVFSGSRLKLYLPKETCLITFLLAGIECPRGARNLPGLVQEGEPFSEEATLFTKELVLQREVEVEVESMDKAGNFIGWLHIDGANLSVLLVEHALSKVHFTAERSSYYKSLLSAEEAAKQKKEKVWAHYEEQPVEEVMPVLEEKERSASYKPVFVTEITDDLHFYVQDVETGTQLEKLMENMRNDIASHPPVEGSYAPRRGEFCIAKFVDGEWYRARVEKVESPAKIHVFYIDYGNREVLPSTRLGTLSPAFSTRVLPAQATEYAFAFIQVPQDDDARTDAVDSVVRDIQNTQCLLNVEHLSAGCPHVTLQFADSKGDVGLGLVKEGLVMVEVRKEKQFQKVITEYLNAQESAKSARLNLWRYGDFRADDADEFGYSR
An outline of the steps: as §1

MAD2L1 2-205 HORMA (domain begin residue: 2, domain end residue: 205), Q13257, sequence (Q13257 whole entry, the tested form may be a part): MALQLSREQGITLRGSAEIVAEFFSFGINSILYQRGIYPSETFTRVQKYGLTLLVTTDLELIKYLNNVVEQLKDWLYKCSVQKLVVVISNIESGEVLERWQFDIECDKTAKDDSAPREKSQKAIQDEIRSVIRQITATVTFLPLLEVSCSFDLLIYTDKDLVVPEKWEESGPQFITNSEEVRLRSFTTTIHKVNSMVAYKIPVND
MSH6 89-203 PWWP (domain begin residue: 89, domain end residue: 203), P52701, sequence (P52701 whole entry): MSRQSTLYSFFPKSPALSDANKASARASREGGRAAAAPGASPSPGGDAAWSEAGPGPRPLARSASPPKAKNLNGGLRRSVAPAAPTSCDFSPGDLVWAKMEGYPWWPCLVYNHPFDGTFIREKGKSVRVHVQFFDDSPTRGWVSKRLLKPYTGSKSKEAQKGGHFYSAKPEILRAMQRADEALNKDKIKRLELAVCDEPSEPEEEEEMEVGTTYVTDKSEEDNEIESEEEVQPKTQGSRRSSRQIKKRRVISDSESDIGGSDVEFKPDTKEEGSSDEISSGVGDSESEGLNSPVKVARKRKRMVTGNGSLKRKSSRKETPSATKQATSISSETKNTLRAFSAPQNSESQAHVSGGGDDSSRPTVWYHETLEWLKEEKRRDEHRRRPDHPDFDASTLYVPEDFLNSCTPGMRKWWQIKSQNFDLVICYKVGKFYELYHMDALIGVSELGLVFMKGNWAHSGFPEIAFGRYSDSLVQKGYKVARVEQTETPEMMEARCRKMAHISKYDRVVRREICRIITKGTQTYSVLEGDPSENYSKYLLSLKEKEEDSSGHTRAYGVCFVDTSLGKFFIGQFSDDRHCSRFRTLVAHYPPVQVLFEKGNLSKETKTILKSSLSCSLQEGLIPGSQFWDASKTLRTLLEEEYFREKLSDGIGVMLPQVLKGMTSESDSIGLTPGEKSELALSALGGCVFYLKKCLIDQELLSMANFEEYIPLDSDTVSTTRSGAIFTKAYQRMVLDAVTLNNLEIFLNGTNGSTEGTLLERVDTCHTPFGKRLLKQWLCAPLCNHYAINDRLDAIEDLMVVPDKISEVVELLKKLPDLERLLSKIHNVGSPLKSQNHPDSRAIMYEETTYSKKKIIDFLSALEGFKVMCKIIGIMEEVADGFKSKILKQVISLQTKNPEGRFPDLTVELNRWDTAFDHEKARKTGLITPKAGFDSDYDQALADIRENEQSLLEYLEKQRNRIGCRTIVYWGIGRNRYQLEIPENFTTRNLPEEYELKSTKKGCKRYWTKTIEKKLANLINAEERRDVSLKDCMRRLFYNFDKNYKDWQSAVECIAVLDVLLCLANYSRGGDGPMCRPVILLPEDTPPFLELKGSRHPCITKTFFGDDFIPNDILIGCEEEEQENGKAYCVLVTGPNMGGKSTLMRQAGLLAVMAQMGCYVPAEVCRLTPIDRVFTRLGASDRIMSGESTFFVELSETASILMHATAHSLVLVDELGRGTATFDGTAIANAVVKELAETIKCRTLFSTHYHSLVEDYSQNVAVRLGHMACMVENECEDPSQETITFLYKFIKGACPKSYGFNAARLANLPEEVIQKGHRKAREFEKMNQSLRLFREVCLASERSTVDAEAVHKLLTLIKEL

Regarding WYIIRGPMWHEPHVIE, the “phage ELISA signal ratio” value in assay [1] was found to be 8.9. For AFWTHWQKLIPPEFQA, in assay [2], the “phage ELISA signal ratio” value amounted to 26.1. Take FTAQDVLSHMSLWEFT: the “phage ELISA signal ratio” value in assay [2] stood at 21.7. As for WYMESLWQPDMMLPKF, in assay [3], the “phage ELISA signal ratio” value worked out at 2.63. Turning to MPYAQMQFMDYWQELA, in assay [2], the “phage ELISA signal ratio” value amounted to 21.3. VWYRFEPAPMPKPHGQ: the “phage ELISA signal ratio” value in assay [1] was 20.4. For QHSAMSAVWHFGPMWY, the “phage ELISA signal ratio” value in assay [1] was 15.

Turning to DSNIWLTRGPVHNTQQ, the “phage ELISA signal ratio” value in assay [1] came out at 14.1. Take YDFSQYWDAIPEQFIV: the “phage ELISA signal ratio” value in assay [2] worked out at 18.1. Same read-out and setting: next, VEHEFLWHWGQIDFMM: 16; KDFSMWWVELKEVEVS: 17.4. Turning to TWWHLAGPRSHLTTSY, in assay [1], the “phage ELISA signal ratio” value came out at 12.8. On the same count and under the same terms, next, VWYHWQPPDSPINVIE: 11.6. As for FVEMWNDMMFEDWDLV, the “phage ELISA signal ratio” value in assay [2] was 26.4. In the case of MWWYDGEMEKMIMETL, the figures for the “phage ELISA signal ratio” value in assay [3] and in assay [4] were 4.31 and 7.5, respectively.

Regarding MPLFMDLWQDMMPTNY, the “phage ELISA signal ratio” value in assay [2] was 17.9. On the same count and under the same terms, next, TFSESWATLTSTSEWM: 20.4; DFAWWWSQMLEAEVNF: 12.3. For the molecule DREQSGWFILRAPVYQ, in assay [1], the “phage ELISA signal ratio” value amounted to 18.9. On the same count and under the same terms, then PQTGHWIKFPKPWLEN, with 15.5. For the molecule KMELSFWEFWQVLQHE, in assay [2], the “phage ELISA signal ratio” value came to 18.

With SWLRFKAEPPQHIAQL, the “phage ELISA signal ratio” value in assay [1] came out at 9. In the case of AVFSQLWEAMPAVDWT, in assay [2], the “phage ELISA signal ratio” value was determined as 14.9. For the molecule GWFHIAPPPKQAEYTE, the “phage ELISA signal ratio” value in assay [1] turned out to be 12.8. Consider YSIWMMEPPKVAPKAE, for which the “phage ELISA signal ratio” value in assay [1] was determined as 15. Regarding MVEQQVFWYLWMELMN, the “phage ELISA signal ratio” value in assay [2] came to 19.4. Same read-out and setting: then IEFMDYWDSLDWMQKV, with 14.7. Take SWWMLQGPKQMNEIHA: the “phage ELISA signal ratio” value in assay [1] is 8.75. As for DFMDFWEDATMGLVGT, in assay [2], the “phage ELISA signal ratio” value came to 21.7.

The values are drawn from the supplement of paper PMC7724964.
